Results on 8 compounds are retold here after PubChem BioAssay (NCI).

Compounds without any hit were thinned out: in the full panel of roughly 83,000, 20% have a hit.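 Plates (96-well) were seeded with cells, treated with compound at one concentration, and incubated for 48 hours before percent growth was determined.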 Unmarked numbers belong to inactive results. The source made the active and inactive calls. Rule for the calls: active = growth percent below 10; inactive = the rest.

Some test systems named below: HCT-15 colon; HT29 colon; SNB-75 CNS; SNB-19 CNS; U251 CNS; PC-3 prostate; SK-MEL-5 melanoma; UACC-62 melanoma; LOX IMVI melanoma; SK-MEL-28 melanoma; EKVX NSCLC; SN12C renal; UO-31 renal; TK-10 renal; ACHN renal; CAKI-1 renal; A498 renal; CCRF-CEM leukemia; MOLT-4 leukemia.
Assay in all cases: NCI-60 one-dose screen, 48 h (100 = growth as untreated, 0 = no growth, -100 = all killed)
What all share (conditions): 10 µM unless noted

For the compound `Cc1cc(Nc2cc(N3CCN(C)CC3)nc(Sc3ccc(NC(=O)C4CC4)cc3)n2)n[nH]1`, the growth with HCT-15 colon was 40.2%; with HT29 colon, 0.79% (active); in the experiment on SNB-75 CNS it was 0.133% (active); with SNB-19 CNS, 46.8%; with U251 CNS it was 30%; in the experiment with PC-3 prostate it was 35.2%. In addition, the growth in the experiment with SK-MEL-5 melanoma was 9.58% (active); with UACC-62 melanoma, 13%; in the experiment with LOX IMVI melanoma, -69.2% (active); in the experiment with SK-MEL-28 melanoma, 34.4%; with EKVX NSCLC, 76.6%; in the experiment with SN12C renal, 33.4%. For the same compound, the growth was 22.3% in the experiment with UO-31 renal; 38.8% with TK-10 renal; 42.4% in the experiment on ACHN renal; 31.8% with CAKI-1 renal; -16% (active) in the experiment with A498 renal; 35.6% with CCRF-CEM leukemia. Moreover, in the experiment with MOLT-4 leukemia, the growth was 26%.
For `CS(=O)(=O)N1CCc2c(-c3cnc(N)nc3)nc(N3CCOCC3)nc21`, the growth is 9.65% (active) in the experiment with HCT-15 colon; 6.31% (active) in the experiment on HT29 colon; -45.1% (active) in the experiment on SNB-75 CNS; 16.1% with SNB-19 CNS; 12.4% in the experiment on U251 CNS; 10.1% with PC-3 prostate. Besides, the growth in the experiment with SK-MEL-5 melanoma is -3.03% (active); with UACC-62 melanoma, -41.1% (active); in the experiment on LOX IMVI melanoma, 1.28% (active); in the experiment on SK-MEL-28 melanoma, -15.9% (active); in the experiment on EKVX NSCLC, 10.2%; with SN12C renal it was 8.6% (active). The growth was -21.8% (active) with UO-31 renal; -21.4% (active) with TK-10 renal; 0.427% (active) with ACHN renal; -8.15% (active) with CAKI-1 renal; -49.9% (active) in the experiment with A498 renal; 22.2% in the experiment on CCRF-CEM leukemia. Moreover, the growth with MOLT-4 leukemia is 9.81% (active).
As to `COc1cc(NCCCN)c2ncccc2c1`, the growth in the experiment on HCT-15 colon is 100%; in the experiment with HT29 colon, 75.6%; with SNB-75 CNS, 87.5%; in the experiment on SNB-19 CNS, 87.5%; in the experiment on U251 CNS it was 83.2%; in the experiment on PC-3 prostate, 82.2%. Further, the growth in the experiment with SK-MEL-5 melanoma was 81.5%; in the experiment with UACC-62 melanoma, 86.8%; with LOX IMVI melanoma it was 61.8%; in the experiment on SK-MEL-28 melanoma it was 83.4%; in the experiment on EKVX NSCLC it was 105%; with SN12C renal, 84.7%. The growth in the experiment with UO-31 renal is 63.4%; in the experiment with TK-10 renal, 84.8%; in the experiment with ACHN renal, 97.2%; in the experiment on CAKI-1 renal, 97.2%; with A498 renal, 56.9%; in the experiment with CCRF-CEM leukemia, 92.5%. Also, in the experiment on MOLT-4 leukemia, the growth was 91.5%.
On to `CCCCCCCCCNCCCCCCCCC`, for which the growth with HCT-15 colon was 32.4%; in the experiment on HT29 colon, 0.373% (active); with SNB-75 CNS it was 67.2%; in the experiment with SNB-19 CNS, 82.2%; in the experiment on U251 CNS it was 49%; with PC-3 prostate, 59.4%. In addition, the growth with SK-MEL-5 melanoma was 54.1%; in the experiment on UACC-62 melanoma, 83.2%; in the experiment on LOX IMVI melanoma, 41.9%; with SK-MEL-28 melanoma, 43.5%; with EKVX NSCLC, 81.9%; in the experiment on SN12C renal, 59.5%. The growth is 36.4% with UO-31 renal; 70.4% in the experiment on TK-10 renal; 81.5% in the experiment on ACHN renal; 42% in the experiment on CAKI-1 renal; 88.9% in the experiment with A498 renal; 23.7% in the experiment on CCRF-CEM leukemia. In addition, in the experiment on MOLT-4 leukemia, the growth was 49.7%.
With `Cc1ccc(Nc2nccc(N(C)c3ccc4c(C)n(C)nc4c3)n2)cc1S(N)(=O)=O`, the growth in the experiment with HCT-15 colon was 14.3%; in the experiment on HT29 colon, 3.61% (active); in the experiment on SNB-75 CNS, -25.9% (active); in the experiment on SNB-19 CNS, 30.9%; with U251 CNS, 18.8%; in the experiment with PC-3 prostate, 45.2%. For the same compound, the growth with SK-MEL-5 melanoma was -34% (active); in the experiment with UACC-62 melanoma, -18.3% (active); in the experiment on LOX IMVI melanoma it was -30.1% (active); in the experiment with SK-MEL-28 melanoma, 8.83% (active); in the experiment on EKVX NSCLC, 25.7%; with SN12C renal it was 25.7%. Besides, the growth in the experiment on UO-31 renal is -2.51% (active); in the experiment with TK-10 renal, 21.2%; in the experiment with ACHN renal, 25.8%; in the experiment on CAKI-1 renal, 15.1%; in the experiment on A498 renal, -57% (active); in the experiment with CCRF-CEM leukemia, 34%. For the same compound, the growth in the experiment on MOLT-4 leukemia was 5.93% (active).
Regarding `Cc1cc(Nc2nc(N[C@@H](C)c3ncc(F)cn3)ncc2Cl)n[nH]1`, the growth in the experiment with HCT-15 colon was 58.4%; in the experiment on HT29 colon, 39.1%; in the experiment on SNB-75 CNS, 88.3%; in the experiment with SNB-19 CNS, 80.9%; in the experiment with U251 CNS, 52.7%; in the experiment with PC-3 prostate, 81.8%. Also, the growth in the experiment on SK-MEL-5 melanoma is 95.9%; in the experiment on UACC-62 melanoma it was 65%; in the experiment with LOX IMVI melanoma, 37.9%; with SK-MEL-28 melanoma it was 87.8%; in the experiment on EKVX NSCLC, 99.6%; in the experiment with SN12C renal, 77.6%. Besides, the growth with UO-31 renal was 51%; in the experiment on TK-10 renal, 82.8%; in the experiment with ACHN renal, 63.4%; with CAKI-1 renal, 70.1%; in the experiment with A498 renal it was -2.39% (active); with CCRF-CEM leukemia it was 76.6%. In addition, the growth in the experiment on MOLT-4 leukemia is 62.3%.
With `O=C(Cc1ccc(-c2ccc(OCCN3CCOCC3)cc2)cn1)NCc1ccccc1`, the growth in the experiment on HCT-15 colon was 7.16% (active); in the experiment on HT29 colon, 4.32% (active); in the experiment with SNB-75 CNS it was 15.3%; in the experiment with SNB-19 CNS, 14.1%; in the experiment with U251 CNS it was 3.6% (active); in the experiment on PC-3 prostate, 15.2%. Besides, the growth with SK-MEL-5 melanoma was -39.8% (active); in the experiment with UACC-62 melanoma, 29%; in the experiment on LOX IMVI melanoma, 17.5%; with SK-MEL-28 melanoma, 36.1%; in the experiment with EKVX NSCLC, 26.1%; in the experiment on SN12C renal, 20.3%. Also, the growth is 35.8% in the experiment on UO-31 renal; 40.3% with TK-10 renal; 22.1% in the experiment with ACHN renal; 19% in the experiment with CAKI-1 renal; 1.26% (active) with A498 renal; 9.96% (active) in the experiment on CCRF-CEM leukemia. The growth in the experiment with MOLT-4 leukemia was 18.1%.
On to `CCN(CC)c1cc2oc3cc(N)cc(=N)c-3nc2cc1C`, for which the growth is 37.8% with HCT-15 colon; 86.7% in the experiment on HT29 colon; 11.6% with SNB-75 CNS; 69.7% in the experiment with SNB-19 CNS; 19.4% in the experiment on U251 CNS; 39.2% in the experiment on PC-3 prostate. Also, the growth with SK-MEL-5 melanoma is -2.64% (active); in the experiment with UACC-62 melanoma it was 30.8%; with LOX IMVI melanoma, -0.53% (active); with SK-MEL-28 melanoma it was 34.3%; in the experiment with EKVX NSCLC, 50.5%; with SN12C renal, 31.1%. For the same compound, the growth with UO-31 renal is 67.9%; with TK-10 renal it was 13.2%; in the experiment with ACHN renal, 17.6%; in the experiment on CAKI-1 renal, 42.5%; with A498 renal, 82%; in the experiment on CCRF-CEM leukemia, 15.3%. In addition, the growth in the experiment with MOLT-4 leukemia is 29.1%.
